# Reference: publication PMC5349851, “Combinatorial bZIP dimers display complex DNA-binding specificity landscapes”
# Legend:
# Assay in all cases: SELEX-seq (CSI, HT-SELEX, round 3); SELEX-seq: 1x PBS (10 mM phosphate, 137 mM NaCl, 2.7 mM KCl) pH 7.6, 2.5 mM DTT, 50 ng/ul poly dI-dC, 0.1% BSA, 50 nM biotinylated bZIP (1:3 with partner for heterodimers), 100 nM library, room temperature, 1 h, 3 rounds; high values mean tight binding
# Conditions in all cases: protein: recombinant;recombinant; copies: 1;1; dsDNA, one strand shown
# FOS;NFE2L1 = FOS;NFE2L1 (Homo sapiens;Homo sapiens, UniProt P01100;Q14494 128-201;609-725, |)
# FOS;MAFB = FOS;MAFB (Homo sapiens;Homo sapiens, UniProt P01100;Q9Y5Q3 128-201;212-305, |)
# FOS;CREB3 = FOS;CREB3 (Homo sapiens;Homo sapiens, UniProt P01100;O43889 128-201;141-221, |)
# FOS;CREB3L3 = FOS;CREB3L3 (Homo sapiens;Homo sapiens, UniProt P01100;Q68CJ9 128-201;234-311, |)
# ATF5;CEBPE = molecular target: T1, ATF5;CEBPE (Homo sapiens;Homo sapiens, UniProt Q9Y2D1;Q15744 199-275;195-267, |)
# T1 sequence 1: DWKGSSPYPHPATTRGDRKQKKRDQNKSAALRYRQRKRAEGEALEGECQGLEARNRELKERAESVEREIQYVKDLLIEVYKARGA
# T1 sequence 2: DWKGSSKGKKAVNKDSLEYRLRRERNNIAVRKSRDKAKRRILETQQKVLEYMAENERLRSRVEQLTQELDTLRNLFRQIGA
# ATF5;JUNB = molecular target: T2, ATF5;JUNB (Homo sapiens;Homo sapiens, UniProt Q9Y2D1;P17275 199-275;259-332, |)
# T2 sequence 1: T1 sequence 1
# T2 sequence 2: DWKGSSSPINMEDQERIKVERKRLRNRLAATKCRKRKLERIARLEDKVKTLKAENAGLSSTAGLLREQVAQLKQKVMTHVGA
# ATF5;BATF = molecular target: T3, ATF5;BATF (Homo sapiens;Homo sapiens, UniProt Q9Y2D1;Q16520 199-275;17-90, |)
# T3 sequence 1: T1 sequence 1
# T3 sequence 2: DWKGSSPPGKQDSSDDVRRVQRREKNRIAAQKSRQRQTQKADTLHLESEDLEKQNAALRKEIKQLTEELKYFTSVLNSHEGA
# ATF5;CREB3L1 = molecular target: T4, ATF5;CREB3L1 (Homo sapiens;Homo sapiens, UniProt Q9Y2D1;Q96BA8 199-275;281-358, |)
# T4 sequence 1: T1 sequence 1
# T4 sequence 2: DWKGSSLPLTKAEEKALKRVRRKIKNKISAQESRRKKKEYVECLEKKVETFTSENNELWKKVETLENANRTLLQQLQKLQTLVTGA
# ATF5;BATF2 = molecular target: T5, ATF5;BATF2 (Homo sapiens;Homo sapiens, UniProt Q9Y2D1;Q8N1L9 199-275;8-85, |)
# T5 sequence 1: T1 sequence 1
# T5 sequence 2: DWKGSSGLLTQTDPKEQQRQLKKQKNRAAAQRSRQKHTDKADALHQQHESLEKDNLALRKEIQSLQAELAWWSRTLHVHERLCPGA
# NFE2;MAFG = NFE2;MAFG (Homo sapiens;Homo sapiens, UniProt Q16621;O15525 221-337;25-124, |)
# NFE2L1;MAFG = NFE2L1;MAFG (Homo sapiens;Homo sapiens, UniProt Q14494;O15525 609-725;25-124, |)
# HLF;HLF = molecular target: T6, HLF;HLF (Homo sapiens;Homo sapiens, UniProt Q16534;Q16534 216-293;216-293, |)
# T6 sequence 1: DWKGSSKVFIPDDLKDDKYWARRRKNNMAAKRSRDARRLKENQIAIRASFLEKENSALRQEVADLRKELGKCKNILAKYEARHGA
# T6 sequence 2: T6 sequence 1
# NFIL3;NFIL3 = molecular target: T7, NFIL3;NFIL3 (Homo sapiens;Homo sapiens, UniProt Q16649;Q16649 64-134;64-134, |)
# T7 sequence 1: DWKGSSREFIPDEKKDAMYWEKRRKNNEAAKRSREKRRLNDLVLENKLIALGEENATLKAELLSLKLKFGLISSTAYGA
# T7 sequence 2: T7 sequence 1
# MAFG;MAFG = MAFG;MAFG (Homo sapiens;Homo sapiens, UniProt O15525;O15525 25-124;25-124, |)
# MAFB;FOSL1 = MAFB;FOSL1 (Homo sapiens;Homo sapiens, UniProt Q9Y5Q3;P15407 212-305;96-169, |)
# MAFB;ATF5 = MAFB;ATF5 (Homo sapiens;Homo sapiens, UniProt Q9Y5Q3;Q9Y2D1 212-305;199-275, |)
# FOS;BATF2 = FOS;BATF2 (Homo sapiens;Homo sapiens, UniProt P01100;Q8N1L9 128-201;8-85, |)
# ATF5;FOS = ATF5;FOS (Homo sapiens;Homo sapiens, UniProt Q9Y2D1;P01100 199-275;128-201, |)
# NFE2;NFE2 = molecular target: T8, NFE2;NFE2 (Homo sapiens;Homo sapiens, UniProt Q16621;Q16621 221-337;221-337, |)
# T8 sequence 1: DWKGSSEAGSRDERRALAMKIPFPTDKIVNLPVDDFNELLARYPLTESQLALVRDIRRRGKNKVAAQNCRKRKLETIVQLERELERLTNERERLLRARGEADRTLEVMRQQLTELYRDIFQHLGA
# T8 sequence 2: T8 sequence 1
# ATF5;CREB3L3 = molecular target: T9, ATF5;CREB3L3 (Homo sapiens;Homo sapiens, UniProt Q9Y2D1;Q68CJ9 199-275;234-311, |)
# T9 sequence 1: T1 sequence 1
# T9 sequence 2: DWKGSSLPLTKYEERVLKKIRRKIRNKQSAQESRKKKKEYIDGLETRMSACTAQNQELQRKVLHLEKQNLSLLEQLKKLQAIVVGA
# Chain of FOS;BATF2 (P01100 other isoform, or with tags, fused parts or gaps |): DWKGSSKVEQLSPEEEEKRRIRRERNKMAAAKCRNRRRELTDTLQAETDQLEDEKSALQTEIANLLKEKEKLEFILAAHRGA
# Chain of FOS;CREB3L3 (P01100 other isoform, or with tags, fused parts or gaps |, chain 1 of 2, one chain of several): as the sequence (P01100 other isoform, or with tags, fused parts or gaps |) above
# Chain of FOS;CREB3 (P01100 other isoform, or with tags, fused parts or gaps |, chain 1 of 2): as the sequence (P01100 other isoform, or with tags, fused parts or gaps |) above
# Chain of FOS;CREB3 (O43889 other isoform, or with tags, fused parts or gaps |, chain 2 of 2): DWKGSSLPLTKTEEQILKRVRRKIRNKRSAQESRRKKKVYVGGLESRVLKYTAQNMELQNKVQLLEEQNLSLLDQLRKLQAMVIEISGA
# Chain of ATF5;FOS (P01100 other isoform, or with tags, fused parts or gaps |): as the sequence (P01100 other isoform, or with tags, fused parts or gaps |) above
# Chain of FOS;MAFB (P01100 other isoform, or with tags, fused parts or gaps |, chain 1 of 2): as the sequence (P01100 other isoform, or with tags, fused parts or gaps |) above
# Chain of FOS;MAFB (Q9Y5Q3 other isoform, or with tags, fused parts or gaps |, chain 2 of 2): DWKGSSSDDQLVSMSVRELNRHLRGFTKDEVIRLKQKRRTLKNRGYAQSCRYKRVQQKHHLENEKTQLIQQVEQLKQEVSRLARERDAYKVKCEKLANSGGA
# Chain of FOS;NFE2L1 (P01100 other isoform, or with tags, fused parts or gaps |, chain 1 of 2): as the sequence (P01100 other isoform, or with tags, fused parts or gaps |) above
# Chain of FOS;NFE2L1 (Q14494 other isoform, or with tags, fused parts or gaps |, chain 2 of 2): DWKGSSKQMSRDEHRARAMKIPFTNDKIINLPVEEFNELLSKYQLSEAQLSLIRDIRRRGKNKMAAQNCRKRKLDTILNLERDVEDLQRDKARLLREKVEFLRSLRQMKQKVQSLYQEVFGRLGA
# Chain of MAFB;FOSL1 (Q9Y5Q3 other isoform, or with tags, fused parts or gaps |, chain 1 of 2): as the sequence (Q9Y5Q3 other isoform, or with tags, fused parts or gaps |, chain 2 of 2) above
# Chain of MAFB;FOSL1 (P15407 other isoform, or with tags, fused parts or gaps |, chain 2 of 2): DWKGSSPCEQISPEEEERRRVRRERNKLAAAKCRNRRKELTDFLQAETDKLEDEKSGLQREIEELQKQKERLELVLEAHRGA
Sequence,binding signal (FOS;NFE2L1),binding signal (FOS;MAFB),binding signal (FOS;CREB3),binding signal (FOS;CREB3L3),binding signal (ATF5;CEBPE),binding signal (ATF5;JUNB),binding signal (ATF5;BATF),binding signal (ATF5;CREB3L1),binding signal (ATF5;BATF2),binding signal (NFE2;MAFG),binding signal (NFE2L1;MAFG),binding signal (HLF;HLF),binding signal (NFIL3;NFIL3),binding signal (MAFG;MAFG),binding signal (MAFB;FOSL1),binding signal (MAFB;ATF5),binding signal (FOS;BATF2),binding signal (ATF5;FOS),binding signal (NFE2;NFE2),binding signal (ATF5;CREB3L3)
ATGATGCAAT,0.174 relative CSI intensity (max = 1),0.0246 relative CSI intensity (max = 1),0.00378 relative CSI intensity (max = 1),0.00314 relative CSI intensity (max = 1),0.402 relative CSI intensity (max = 1),0.00145 relative CSI intensity (max = 1),0.00475 relative CSI intensity (max = 1),0.00221 relative CSI intensity (max = 1),0.02 relative CSI intensity (max = 1),0.0058 relative CSI intensity (max = 1),0.00579 relative CSI intensity (max = 1),0.0587 relative CSI intensity (max = 1),0.107 relative CSI intensity (max = 1),0.00357 relative CSI intensity (max = 1),0.00125 relative CSI intensity (max = 1),0.00407 relative CSI intensity (max = 1),–,–,–,–
ATGACGCAAT,0.49 relative CSI intensity (max = 1),0.0613 relative CSI intensity (max = 1),0.0275 relative CSI intensity (max = 1),0.00168 relative CSI intensity (max = 1),0.245 relative CSI intensity (max = 1),0.00597 relative CSI intensity (max = 1),0.00602 relative CSI intensity (max = 1),–,0.0275 relative CSI intensity (max = 1),0.00814 relative CSI intensity (max = 1),0.00759 relative CSI intensity (max = 1),0.245 relative CSI intensity (max = 1),0.224 relative CSI intensity (max = 1),–,0.00163 relative CSI intensity (max = 1),0.00342 relative CSI intensity (max = 1),0.00476 relative CSI intensity (max = 1),0.024 relative CSI intensity (max = 1),0.0016 relative CSI intensity (max = 1),–
ATGACGTAAT,0.12 relative CSI intensity (max = 1),0.0637 relative CSI intensity (max = 1),–,0.0238 relative CSI intensity (max = 1),0.189 relative CSI intensity (max = 1),0.0445 relative CSI intensity (max = 1),0.0375 relative CSI intensity (max = 1),0.00877 relative CSI intensity (max = 1),0.174 relative CSI intensity (max = 1),0.00855 relative CSI intensity (max = 1),0.0021 relative CSI intensity (max = 1),0.728 relative CSI intensity (max = 1),0.7 relative CSI intensity (max = 1),0.0106 relative CSI intensity (max = 1),0.00946 relative CSI intensity (max = 1),0.0179 relative CSI intensity (max = 1),0.0531 relative CSI intensity (max = 1),0.00734 relative CSI intensity (max = 1),0.00452 relative CSI intensity (max = 1),0.00383 relative CSI intensity (max = 1)
CCTGACGTCA,–,0.0128 relative CSI intensity (max = 1),0.0122 relative CSI intensity (max = 1),–,0.073 relative CSI intensity (max = 1),0.0543 relative CSI intensity (max = 1),0.0188 relative CSI intensity (max = 1),0.00567 relative CSI intensity (max = 1),0.0163 relative CSI intensity (max = 1),0.00227 relative CSI intensity (max = 1),–,–,0.00977 relative CSI intensity (max = 1),–,0.0285 relative CSI intensity (max = 1),0.0743 relative CSI intensity (max = 1),0.00375 relative CSI intensity (max = 1),0.0125 relative CSI intensity (max = 1),–,0.00229 relative CSI intensity (max = 1)
ATGACGTCAT,0.472 relative CSI intensity (max = 1),0.278 relative CSI intensity (max = 1),1 relative CSI intensity (max = 1),0.751 relative CSI intensity (max = 1),0.364 relative CSI intensity (max = 1),1 relative CSI intensity (max = 1),0.864 relative CSI intensity (max = 1),1 relative CSI intensity (max = 1),0.86 relative CSI intensity (max = 1),0.0346 relative CSI intensity (max = 1),0.0138 relative CSI intensity (max = 1),0.205 relative CSI intensity (max = 1),0.344 relative CSI intensity (max = 1),0.0131 relative CSI intensity (max = 1),0.196 relative CSI intensity (max = 1),0.148 relative CSI intensity (max = 1),1 relative CSI intensity (max = 1),1 relative CSI intensity (max = 1),0.112 relative CSI intensity (max = 1),1 relative CSI intensity (max = 1)
ATGACGGAAT,0.00712 relative CSI intensity (max = 1),0.00352 relative CSI intensity (max = 1),0.0131 relative CSI intensity (max = 1),0.00582 relative CSI intensity (max = 1),0.047 relative CSI intensity (max = 1),0.00218 relative CSI intensity (max = 1),–,–,–,–,0.00175 relative CSI intensity (max = 1),–,0.00935 relative CSI intensity (max = 1),0.00454 relative CSI intensity (max = 1),–,–,–,0.0159 relative CSI intensity (max = 1),–,–
